# Among all 1,000 compounds or so, about 200 (20%) were called active. Rule as the data show it: active = inhibition above about 55%; inactive = the rest. Only a sample is shown. Entries with a potency or affinity are not part of this list.
# Target: Dual specificity protein phosphatase 3 (Homo sapiens) (UniProt P51452)
# Test: VHR1 phosphatase inhibitors, biochemical (AID 1878)
# Settings: recombinant VHR phosphatase, fluorogenic substrate; at 13.3 µM; stronger effect = higher value
# Sequence of Dual specificity protein phosphatase 3 (Homo sapiens) (P51452 whole entry, looked up): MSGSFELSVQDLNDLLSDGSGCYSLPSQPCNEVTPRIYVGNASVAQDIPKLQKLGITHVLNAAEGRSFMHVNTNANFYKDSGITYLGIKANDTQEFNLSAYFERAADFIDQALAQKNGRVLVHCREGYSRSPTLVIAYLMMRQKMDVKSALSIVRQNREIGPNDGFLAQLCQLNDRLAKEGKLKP
row,SMILES,inhibition
1,COc1nc(Nc2nc3ccccc3c(=O)[nH]2)nc2ccc(C)cc12,89.8% (active)
2,Cc1cc2nc3s/c(=C/c4ccc(-c5ccccc5C(=O)O)o4)c(=O)n3c2cc1C,74.7% (active)
3,CC(Cc1ccccc1)N1C(=O)c2ccccc2C1=O (stereo unspecified),-2.4% (inactive)
4,O=C(c1ccc(NC2=NC3CS(=O)(=O)CC3S2)cc1)N(CCO)Cc1ccccc1 (stereo unspecified),0.9% (inactive)
5,Cc1ccc(CNc2ccc(N3CCOCC3)c(Cl)c2)cc1,8% (inactive)
6,CCc1ccc(CN(C)C(=O)c2ccc3c(c2)OCCO3)cc1,11.2% (inactive)
7,COc1cc(C(=O)NCC2(c3ccccc3)CCCC2)ccc1OC(C)C,-7.1% (inactive)
8,Cc1ccc(NC(=O)C(=O)NCc2ccc(/C=N/NC(=O)c3c(C)nc4ccccn34)o2)cc1,18.4% (inactive)
9,CCOCCn1c2ccccc2c2nc3ccccc3nc21,-4.2% (inactive)
10,CC1CCC(NCCNC(=O)c2ccco2)CC1 (stereo unspecified),-9.5% (inactive)
11,CCC1CCCCN1CCCNC(=O)CN1C(=O)COc2ccc(S(=O)(=O)N3CCOCC3)cc21 (stereo unspecified),1.2% (inactive)
12,O=C(COCc1cc(-c2ccc3c(c2)OCO3)on1)Nc1cccnc1Cl,2.9% (inactive)
13,Nc1[nH]n2c(=O)cc(-c3ccccc3)nc2c1N=Nc1ccc2c(c1)OCO2,98.8% (active)
14,COC(=O)C1(CO)NC(c2ccc(C)cc2)C2C(=O)N(c3ccccc3)C(=O)C21 (stereo unspecified),-3.3% (inactive)
15,COc1ccc(Cl)cc1NC(=O)C/C(C)=N/NC(=O)c1ccc(O)cc1,-3.4% (inactive)
16,COc1ccccc1C(=O)NNC(=O)CCN1C(=O)/C(=C\c2ccccc2)SC1=S,38.1% (inactive)
17,CCC1CCCCN1CCCNC(=O)CNC(=O)c1nn(-c2ccc(OC)c(Cl)c2)c(=O)c2ccccc12 (stereo unspecified),-5.3% (inactive)
18,Cc1ccc(-n2nc3c(=O)n(CCCC(=O)NC4CCC(C)CC4)nc(C)c3c2C)cc1 (stereo unspecified),23.9% (inactive)
19,Cc1nnc(NC(=O)c2cccc(Br)c2)s1,4% (inactive)
20,COc1ccc(NC(=O)CSc2ccc3nnc(CCNC(=O)c4ccccc4)n3n2)cc1,-4.5% (inactive)
21,O=C(CSc1nc2ncccc2[nH]1)NCc1ccco1,17.8% (inactive)
22,COc1cccc(CNC(=O)CCNS(=O)(=O)c2ccc3c(c2)oc(=O)n3C)c1,-4.6% (inactive)
23,CCC(=O)N1CCN(c2ccc(NC(=O)c3ccc(N4CCOCC4)c([N+](=O)[O-])c3)cc2)CC1,-6.9% (inactive)

row,SMILES,inhibition
1,CC1CCCN(CCCNS(=O)(=O)c2ccc3c(c2)CCN3C(=O)C2CC2)C1 (stereo unspecified),-6.7% (inactive)
2,COC(=O)c1ccc(CNC(=O)C2CCC(=O)N(Cc3ccccn3)C2)cc1 (stereo unspecified),-6% (inactive)
3,COc1ccc2c(c1)C(=NNC(=O)c1ccccn1)c1cc(OC)ccc1-2,99.3% (active)
4,O=C(NCCc1ccccc1)C1CC(=O)N(CCc2ccccc2)C1 (stereo unspecified),-8.3% (inactive)
5,O=C(O)CCCCC1CCSS1 (stereo unspecified),97.7% (active)
6,CC1=CC(=O)c2c(O)ccc(O)c2C1=O,65.2% (active)
7,COc1ccccc1N1CCN(C2CCCN(Cc3cc(F)cc(F)c3)C2)CC1 (stereo unspecified),-2.1% (inactive)
8,Cc1ccc(NC(=O)COc2cccc(-n3cnnn3)c2)cc1[N+](=O)[O-],-11.9% (inactive)
9,CC(C)Oc1ccc(C(=O)Nc2ccc(S(=O)(=O)N3CCN(C)CC3)cc2)cc1,-10.6% (inactive)
10,COc1cccc2[nH]c3c(=O)[nH]cnc3c12,-1.7% (inactive)
11,Cc1ccc(OCCCCN2CCCCC2)c(C)c1,5.4% (inactive)
12,Cc1ccc(S(=O)(=O)NC(CC(=O)NC2CCCC2)c2ccco2)cc1 (stereo unspecified),23.6% (inactive)
13,Cc1ccccc1NC(=O)CN1C(=O)N/C(=C\c2ccccc2OCc2ccc(C(=O)O)cc2)C1=O,84.1% (active)
14,CN(C)CCN(CC1CCCN(Cc2ccccc2F)C1)C(=O)Cc1ccccc1F (stereo unspecified),-15.2% (inactive)
15,COc1ccc(Cc2nnc(NC(=O)c3ccco3)s2)cc1,-10% (inactive)
16,CC(C)(C)NC(=O)N1CCN(c2ncccc2C(F)(F)F)CC1,-1.3% (inactive)
17,O=C(O)C(CCCCNS(=O)(=O)c1ccc(F)cc1)NS(=O)(=O)c1ccc(F)cc1 (stereo unspecified),-6.2% (inactive)
18,O=C(Nc1ccc(-n2nncc2-c2ccco2)cc1)c1cc2ccccc2oc1=O,96.1% (active)
19,COc1ccc2c(c1)cc1c(=O)n(CC(=O)NC(C)CCc3ccccc3)nc(C)n12 (stereo unspecified),-4% (inactive)
20,CC1Sc2ccc(S(=O)(=O)CCC(=O)N(C)Cc3ccco3)cc2NC1=O (stereo unspecified),-2.5% (inactive)
21,COCCNc1cc(C)nc2c3c(C)cc(C)nc3nn12,9.5% (inactive)
22,C[n+]1cccc(C(=O)Nc2ccccc2)c1,13.8% (inactive)
23,O=C(N/N=C/c1ccc([N+](=O)[O-])o1)c1cc2c(ccc3ccccc32)o1,98.8% (active)

row,SMILES,inhibition
1,Cc1cc(C)c(S(=O)(=O)c2cccc(Br)c2C)c(=O)[nH]1,9.5% (inactive)
2,CC(=O)N1CCN(c2ccc(NCc3cccc4ccccc34)cc2)CC1,3.9% (inactive)
3,Cc1cc(N2CCN(c3ncccn3)CC2)nc2c(C)cccc12,3.7% (inactive)
4,Cc1ccc(N=C2C(=O)Nc3c(C)cccc32)cc1,-18.2% (inactive)
5,COc1ccc2c(c1)cc(C(=O)N[C@@H](Cc1ccccc1)C(=O)N[C@@H](C)C(=O)O)n2C,-10.4% (inactive)
6,CCCCNC(=O)NNC(=O)C1CC1(c1ccccc1)c1ccccc1 (stereo unspecified),9.1% (inactive)
7,COc1ccc(NC(=O)c2cn(CCC#N)nc2-c2ccc(OC)c(OC)c2)cc1,-8.4% (inactive)
8,CC(C)CCN1CCC(n2nccc2NC(=O)C2CCOC2)CC1 (stereo unspecified),-5.2% (inactive)
9,CN(CC1CCCN(CCc2ccc(F)cc2)C1)C(=O)CCC(N)=O (stereo unspecified),-4.8% (inactive)
10,NC(=O)c1ccc(NC(=O)CS(=O)(=O)c2cn(CC(=O)N3CCCCC3)c3ccccc23)cc1,-15.1% (inactive)
11,CCN(CC)c1ccc(NS(=O)(=O)c2ccc(-c3ccc(=O)[nH]n3)o2)c(C)c1,-2.9% (inactive)
12,CCN(CC)CCCNC(=O)c1ccc(CS(=O)(=O)c2ccccc2OC)o1,-2.3% (inactive)
13,Oc1ccc(/C=N/Nc2ncc(Cl)cc2Cl)cc1,14.3% (inactive)
14,O=C(COc1ccc2c(-c3ccccc3)cc(=O)oc2c1)Nc1cccnc1,92.7% (active)
15,Cc1ccccc1NC(=O)CN1C(=O)S/C(=C\c2ccc(-c3cc(C(=O)O)ccc3C)o2)C1=O,67.4% (active)
16,Cc1cc(NC(=O)C2CCCCC2)ncc1NC(=O)c1ccccn1,9% (inactive)
17,Cn1c(CNC(=O)CCNC(=O)c2cccc(Br)c2)cc(=O)n(C)c1=O,-19.2% (inactive)
18,CN(C)c1ccc(NS(=O)(=O)c2cc3c4c(c2)CC(=O)N4CCC3)cc1,-8% (inactive)
19,O=S(=O)(c1ccccc1)N1CCn2c(nc3ccccc32)C1,-0.8% (inactive)
20,COc1ccc(C(=O)CCC(=O)Nc2ccc(N3CCCCC3)cc2)cc1OC,-1.2% (inactive)
21,Cc1ccc(NC2CCCN(C(=O)c3ccccn3)C2)cc1C (stereo unspecified),-5.3% (inactive)
22,CCOC(=O)CCNC(=O)N1CCC(CCC(=O)NCc2ccc(F)cc2)CC1,-0.1% (inactive)
23,Cc1ccccc1-c1nc(CS(=O)(=O)CC(=O)NC2CCCC2)c(C)o1,7.2% (inactive)

row,SMILES,inhibition
1,Cc1ccccc1C(=O)NC[C@@H]1CCCN2CCCC[C@H]12,-3.5% (inactive)
2,CCCCN(C)CCNC(=O)CCn1nc(-c2ccc(C)cc2)ccc1=O,49.7% (inactive)
3,CC(C)[C@H](NC(=O)c1ccco1)C(=O)NCc1ccccc1,6% (inactive)
4,COc1cccc(-c2coc3cc4oc(=O)c(CCC(=O)O)c(C)c4cc23)c1,-0.1% (inactive)
5,CCCCN1C(=O)/C(=C2\SC(N3CCOCC3)=NC2=O)c2ccccc21,1.9% (inactive)
6,Cc1ccc2nc(N3CCN(C)CC3)c(C=O)c(=O)n2c1,2.4% (inactive)
7,CCCOc1ccc(-c2c(C(=O)N/N=C/c3cccnc3)nnn2-c2nonc2N)cc1,96.5% (active)
8,CCOc1ccc(CNS(=O)(=O)c2cc(CN3C(=O)c4cccnc4C3=O)ccc2OC)cc1,-2.7% (inactive)
9,O=C(Nc1ccnn1C1CCN(C2CCCC2)CC1)c1ccccc1,-11.4% (inactive)
10,COc1ccc(NC(C)=O)cc1NC(=O)CSc1nnc(C2CCCCC2)n1N,0.2% (inactive)
11,CC1CCN(CCCNC(=O)C2CCN(S(=O)(=O)N3CCC4(CC3)OCCO4)CC2)CC1,1.6% (inactive)
12,S=c1[nH]nc(-c2ccccc2)n1/N=C/c1c[nH]c2ccccc12,1.6% (inactive)
13,COc1cc(OC)nc(Oc2cc(C=O)ccc2OC)n1,19.7% (inactive)
14,CCCN1C2CCCC1CC(NC(=O)c1ccc(C(C)(C)C)cc1)C2 (stereo unspecified),-2.3% (inactive)
15,Cc1ccc(CC(=O)NC2CCN(C)CC2)cc1,21.9% (inactive)
16,Cc1ccc(Cn2c(N3CCNCC3)nc3c2c(=O)[nH]c(=O)n3C)cc1,3.7% (inactive)
17,COc1cccc(C2NC(=O)CCC2[N+](=O)[O-])c1OC (stereo unspecified),3.9% (inactive)
18,Cn1c(=O)oc2cc(S(=O)(=O)NCCC(=O)NCc3ccccc3Cl)ccc21,14.6% (inactive)
19,COc1ccc(N(C)S(=O)(=O)c2ccc3c(c2)NC(=O)CC(=O)N3)c(OC)c1,7.8% (inactive)
20,COc1ccc(C)c(NC(=O)NCCc2cnc[nH]2)c1,7.6% (inactive)
21,Cc1ccc(S(=O)(=O)N(C)CC(=O)OCC(=O)NC(=O)NC(C)C)cc1,-21.6% (inactive)
22,CN(C)c1ccc(NC(=O)CN2C3CCCC2CC(NC(=O)c2ccccc2)C3)cc1 (stereo unspecified),-12.8% (inactive)

# Source: PubChem BioAssay AID1878 (Sanford-Burnham Center for Chemical Genomics, 2009)
